Several values for one entry are separate records, joined by “and”; a condition that tells them apart may be missing. Equal values may be shown once. Compounds without any hit were thinned out: in the full panel of roughly 83,000, 20% have a hit.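 Compound tested at a single concentration for 48 hours in 96-well plates; a percent growth value below 10 was scored as active.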 Activity calls are given as the source filed them.
Columns and labels:
Assay in all cases: NCI-60 one-dose screen, 48 h (100 = growth as untreated, 0 = no growth, -100 = all killed)
Conditions in all cases: 10 µM unless noted
[1] = system: T-47D breast
[2] = system: BT-549 breast
[3] = system: MDA-MB-435 melanoma
[4] = system: SW-620 colon
[5] = system: MCF7 breast
[6] = system: HCT-116 colon
[7] = system: HCC-2998 colon
[8] = system: KM12 colon

Row | SMILES | growth [1] | growth [2] | growth [3] | growth [4] | growth [5] | growth [6] | growth [7] | growth [8]
1 | COc1ccc(Oc2nc(Nc3ccc(N4CCOCC4)cc3)ncc2NC(=O)c2cccc(C(F)(F)F)c2)cc1 | 76.5% (inactive) | 96.9% (inactive) | 98.2% (inactive) | 87.1% (inactive) | 79.3% (inactive) | 70.2% (inactive) | 75.9% (inactive) | 59.3% (inactive)
2 | Cc1ccc2[nH]c(=S)[nH]c(=O)c2c1 | 89% (inactive) | 101% (inactive) | 101% (inactive) | 103% (inactive) | 99.8% (inactive) | 101% (inactive) | 98.2% (inactive) | 100% (inactive)
3 | COc1c(NC=O)c2c(c([N+](=O)[O-])c1OC)C(=O)OC2 | 109% (inactive) and 93.1% (inactive) | 94.4% (inactive) | 115% (inactive) and 101% (inactive) | 109% (inactive) and 103% (inactive) | 97.2% (inactive) and 89.6% (inactive) | 108% (inactive) and 106% (inactive) | 105% (inactive) and 89.9% (inactive) | 109% (inactive) and 102% (inactive)
4 | Nn1c(-c2ccc(Cl)cc2)nc2c(-c3ccc(Cl)cc3)nc3ccc(Cl)cc3c2c1=O | 9.59% (active) | 45.1% (inactive) | 37.4% (inactive) | -66.1% (active) | 21.7% (inactive) | -100% (active) | 372% (inactive) | 36.9% (inactive)
5 | CCOC(=O)N(O)c1ccc(/C=C/c2ccccc2)cc1 | 11.2% (inactive) and 5.56% (active) | 78.1% (inactive) and 69.9% (inactive) | 84.6% (inactive) and 84.1% (inactive) | 60.2% (inactive) and 46.6% (inactive) | 8.37% (active) and 10.4% (inactive) | 11.2% (inactive) and 17.6% (inactive) | 59.3% (inactive) and 66.4% (inactive) | 78.5% (inactive) and 64.9% (inactive)
6 | CCOC(=O)c1ccc(Nc2ncnc3c2cnn3-c2cccc(F)c2)cc1 | 100% (inactive) | 100% (inactive) | 103% (inactive) | 99.8% (inactive) | 95% (inactive) | 99.3% (inactive) | 104% (inactive) | 99.3% (inactive)
7 | Nc1n[nH]c2cccc(C#Cc3cccc(C(=O)Nc4ccc(CN5CCOCC5)c(C(F)(F)F)c4)c3)c12 | 6.17% (active) | 23.7% (inactive) | 38.7% (inactive) | 49.3% (inactive) | 33.4% (inactive) | 13.3% (inactive) | 26.9% (inactive) | 19% (inactive)
8 | COc1ccc(-c2cc(=O)c3c(O)cc(O)cc3o2)cc1 | 101% (inactive) and 100% (inactive) | 109% (inactive) | 96.3% (inactive) and 96.5% (inactive) | 106% (inactive) and 105% (inactive) | 117% (inactive) and 106% (inactive) | 103% (inactive) and 94.5% (inactive) | 102% (inactive) and 104% (inactive) | 91% (inactive) and 93.1% (inactive)
9 | O=C(N/N=C/c1ccc(O)cc1O)c1cccc(Nc2ccnc(C(F)(F)F)c2)c1 | 28.8% (inactive) | 42.3% (inactive) | 41% (inactive) | 35.7% (inactive) | 21.2% (inactive) | 12.3% (inactive) | 33.7% (inactive) | 34.7% (inactive)
10 | Cc1cc2nc(C(Cl)Cl)nc(-c3ccc(Cl)cc3)n2n1 | 27.4% (inactive) | 52.5% (inactive) | -25.2% (active) | -36.6% (active) | 2.98% (active) | -2.01% (active) | -77% (active) | -27.2% (active)
11 | CC(=O)N1N=C(c2ccc(Nc3nc(Nc4ccc(F)cc4)nc(Nc4ccc(F)cc4)n3)cc2)CC1c1ccccc1 (stereo unspecified) | 56.2% (inactive) | 120% (inactive) | 105% (inactive) | 95.7% (inactive) | 66.2% (inactive) | 80.7% (inactive) | 94.3% (inactive) | 89.1% (inactive)
12 | O=C(Oc1ccc(CO[N+](=O)[O-])cc1)c1ccccc1 | -37.4% (active) | -97% (active) | -94% (active) | -56.8% (active) | -54.4% (active) | -86.2% (active) | -81.9% (active) | -78.9% (active)
13 | O=C(Nc1cc(C(F)(F)F)cc(C(F)(F)F)c1)c1cc(Cl)ccc1O | -14% (active) and -1.66% (active) | -31.5% (active) | -21.2% (active) and -8.57% (active) | 2% (active) and 5.7% (active) | 3.02% (active) and 1.11% (active) | -20.2% (active) and -28.9% (active) | -25.4% (active) and 4.04% (active) | -24.3% (active) and -33% (active)
14 | CC/C=C\C/C=C\C[C@H](O)C/C=C1/C(=O)C=C[C@@H]1C/C=C\CCCC(=O)OC | 4.23% (active) | -14.9% (active) | -16.4% (active) | -46.3% (active) | 2.32% (active) | -63.8% (active) | -83.9% (active) | -71.6% (active)
15 | Cc1ccc2c(c1)C(C)Cc1c(ncnc1-n1cnc3cc(C)ccc31)N2C (stereo unspecified) | 55.9% (inactive) | -0.751% (active) | 4.21% (active) | 22.7% (inactive) | 12.6% (inactive) | 11.2% (inactive) | 21.7% (inactive) | 16.5% (inactive)
16 | Clc1ccc(CNc2ccc3nc(CCC4CCCCC4)[nH]c3c2)cc1 | 24.3% (inactive) | 83.3% (inactive) | 66.4% (inactive) | 26.2% (inactive) | 37.9% (inactive) | 36.2% (inactive) | -57.6% (active) | 50.7% (inactive)
17 | Clc1nccc2c(-c3csc(-c4c[nH]c5ccc(Br)cc45)n3)c[nH]c12 | 17.7% (inactive) | 53.2% (inactive) | 36.9% (inactive) | -31.1% (active) | 23.7% (inactive) | 22.8% (inactive) | 27.8% (inactive) | 17.1% (inactive)
18 | COc1cc2cc(NCc3ccncc3)nc(C)c2cc1OC | 71.2% (inactive) | 77.9% (inactive) | 106% (inactive) | 107% (inactive) | 93.4% (inactive) | 93.1% (inactive) | 106% (inactive) | 109% (inactive)
19 | C#CCOCC1CN(C)C(=O)O1 (stereo unspecified) | 126% (inactive) | 131% (inactive) | 101% (inactive) | 97% (inactive) | 90.2% (inactive) | 119% (inactive) | 109% (inactive) | 107% (inactive)
20 | O=C(CCl)n1nnnc1Cc1ccccc1 | 98.8% (inactive) | 93.7% (inactive) | 103% (inactive) | 101% (inactive) | 101% (inactive) | 102% (inactive) | 94.6% (inactive) | 116% (inactive)
21 | CN(C)CCN1C(=O)c2c(c3c4ccccc4n4c3c3c2c2ccccc2n3C2CC(O)C(O)C4(C)O2)C1=O (stereo unspecified) | 30.1% (inactive) | 62.9% (inactive) | 32.1% (inactive) | 18.5% (inactive) | 6.41% (active) | 22.4% (inactive) | 26.4% (inactive) | 34.2% (inactive)
22 | COc1cc(/C=C2\C(=O)N(CCCCn3c4ccccc4c(=O)c4ccccc43)c3ccccc32)cc(OC)c1O | 66.1% (inactive) | 51.1% (inactive) | 6.24% (active) | 47.4% (inactive) | 22.8% (inactive) | 57.6% (inactive) | 92.4% (inactive) | 58.4% (inactive)

Source: PubChem BioAssay (NCI)
